# Screening results: PubChem, National Center for Advancing Translational Sciences (NCATS)
# Sampled rows, rich in hits. Any-hit rate of the full collection: about 8.3%.
# HCV inhibitor = qHTS Assay for Inhibitors of Hepatitis C Virus (HCV); Huh7.5.1 HCVcc-Cre infection, luciferase reporter, 44 h; Potency, µM (highest dose often 41.8 µM), inactives show top-dose activity change, negative = inhibition, actives largely listed as inhibitors; actives 3.4% (n = 340,000); further: potency means the concentration at half of the fitted maximal effect
#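 Compounds are dispensed onto cells plated 4 h earlier at 1,000 per well, with HCVcc-Cre virus (about 0.5 moi) added next. Following 44 h of culture, luminescent signal is measured for 15 sec after 15 min with substrate at room temperature.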
# FBPA Giardia inh = qHTS Assay for Inhibitors of Fructose-1,6-bisphosphate Aldolase from Giardia Lamblia; A8B2U2; purified Giardia FBPA; Potency, µM (top dose mostly 59.6 µM), without a hit: top-dose activity, negative = inhibition, hits mostly inhibitors; actives 0.71% (n = 290,000); AID 2451, 2010; further: potency means the concentration at half of the fitted maximal effect; nearly all actives have a fitted effect of over 55% in size
# Target sequence (A8B2U2 whole entry, looked up): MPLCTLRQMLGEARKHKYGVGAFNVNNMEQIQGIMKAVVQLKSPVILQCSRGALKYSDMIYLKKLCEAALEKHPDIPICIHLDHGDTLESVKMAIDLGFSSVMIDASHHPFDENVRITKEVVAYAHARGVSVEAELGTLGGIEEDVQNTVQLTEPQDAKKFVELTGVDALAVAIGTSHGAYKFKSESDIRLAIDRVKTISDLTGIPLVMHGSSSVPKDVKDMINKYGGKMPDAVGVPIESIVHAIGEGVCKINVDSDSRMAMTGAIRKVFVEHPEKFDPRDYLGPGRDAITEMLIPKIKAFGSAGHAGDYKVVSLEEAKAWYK
#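 40 nM FBPA preincubated 10 min at RT with compound (up to 57.5 uM final), then substrate plus GAPDH/TPI/NAD/arsenate coupling and diaphorase/resazurin added. Fluorescence read after 20 min at RT, 525/598 nm.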
# LASV entry inh = qHTS for Inhibitors of binding or entry into cells for Lassa Virus; Potency, µM (series often up to 37.9 µM), inactives show at the highest dose activity change, negative = inhibition, usual class: inhibitors; Lassa virus pseudotype entry inhibition, cell reporter; actives 1.2% (n = 300,000); calls by dose curve; tested in HEK293 cells; further: potency means the concentration at half of the fitted maximal effect; nearly all actives have a fitted effect of over 50% in size
# Marburg entry inh = qHTS for inhibitors of binding or entry into cells for Marburg Virus | Marburg virus pseudotyped entry inhibition, cell reporter | AID 540276, 2011 | actives 1.8% (n = 300,000) | Potency, µM (top dose mostly 37.8 µM), for inactives: top-dose activity change, negative = inhibition, hits mostly inhibitors; calls by dose curve; tested in HEK293 cells; further: potency means the concentration at half of the fitted maximal effect
# FMDV inh = High Throughput Screening for Foot and Mouth Disease Virus Antivirals | AID 1159524, 2015 | Potency, µM (titrated, usually from 57.9 µM), without a hit: at the highest dose activity change, negative = inhibition, hits mostly inhibitors | FMDV antiviral cell-based qHTS | actives 1.2% (n = 410,000); calls by dose curve; tested in HEK293T cells; further: read-out not given here; potency means the concentration at half of the fitted maximal effect; nearly all actives have a fitted effect of over 45% in size
# HCMV antiviral = qHTS Assay for inhibitors of the human cytomegalovirus (HCMV) | HFF cells, HCMV-luciferase reporter, 72 h; active compounds read low | activity change, negative = inhibition, % at 57.5 µM | actives 4.5% (n = 410,000) | AID 1259415, 2018; in the data active means activity change below about -60%; inconclusive means no clear call, values can overlap the other calls; inactive means above about -39%
#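 Compounds were evaluated in HFFs infected with an HCMV luciferase reporter virus (MOI 1 PFU/cell). Luciferase in lysates collected 72 h post infection served as the replication measure.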
# Numbers without * were called inactive; ? = inconclusive; . = not tested or not shown; [ ] = dose if it differs, or a comment. Unless noted, the call rests on the fitted dose curve; in most records, active means well fitted curve in the direction sought with a large enough effect; inconclusive means small, poorly fitted or top-dose-only effect, or another doubt; inactive means no such curve, though single readings can be large; an effect the other way counts as inactive or inconclusive. On the % scale 0 is the no-effect control and ±100 the full control effect.
SMILES,HCV inhibitor,FBPA Giardia inh,LASV entry inh,Marburg entry inh,FMDV inh,HCMV antiviral
CCCCC(=O)N/N=C/c1c(O)n(Cc2ccco2)c(=O)[nH]c1=O,4%,16%,0%,?,-18%,25
CCC1CCC2(CC1)NC(CO)(CO)CO2 (centres undefined),-5%,-5%,13%,-1%,.,30
O=C(O)c1ccc(N/N=C/c2ccc3c(c2)OCO3)cc1,-3%,16%,?,?,25µM*,-73*
O=C(O)c1ccc2c(c1)C(=O)N(c1cccc(C(=O)/C=C/c3ccccc3)c1)C2=O,8%,11%,14%,16%[14.2 µM],25µM*,134
Cc1c(CCOC(=O)c2ccc(Cl)cc2Cl)sc[n+]1CC(=O)c1ccc(Br)cc1,14µM*,.,.,.,-27%,0
CCc1cc(C(=O)N2CCCC(N3CCN(c4cccc(C(F)(F)F)c4)CC3)C2)n(C)n1 (centres undefined),10µM*,3%,.,.,?,?
COc1cc(C(NC(=O)C(F)(F)F)c2cc3ccccc3o2)cc(OC)c1OC (centres undefined),.,.,?,5%[14.2 µM],.,.
CO[C@H]1[C@@H](OC(N)=O)[C@H](O)[C@@H](Oc2ccc3c(O)c(NC(=O)c4ccc(O)c(CC=C(C)C)c4)c(=O)oc3c2C)OC1(C)C,.,7%[21.7 µM],.,.,.,.
N#CC1=C(SCC(=O)NC2CC2)NC(=O)C(C#N)C12CCCCC2 (centres undefined),16%,3%,10%,21%,-2%,-8
CC(C)c1onc(-c2c(Cl)cccc2Cl)c1COc1ccc(/C=C/c2cccc(C(=O)O)c2)c(Cl)c1,.,13%,.,.,-18%,.
Cc1nn(C(C)C(=O)Nc2cccc(F)c2)c(=O)c2c1sc1ccccc12 (centres undefined),.,.,19%[46.1 µM],5%[46.1 µM],-1%,-13
Cc1ccc(NNC(=O)c2cc(C(C)(C)C)nn2Cc2ccccc2)cc1,?,-15%,?,-7%,-9%,-17
Nc1nccc(-c2c(-c3ccc(F)cc3)nn3cc(C(F)(F)F)ccc23)n1,.,.,19%,.,.,.
CCOCCCn1c(SCC(=O)Nc2ccccc2OC)nc2ccccc2c1=O,-21%,-1%,.,.,?,?
Cc1ccc(NC(=S)NCCN(C2CCCCC2)C2CCCC2)cc1C,?,-9%,?,9.2µM*,-16%,-38
CCN1C(=O)/C(=C/c2nc3ccccc3c(=O)n2-c2ccccc2)c2ccccc21,-9%,-4%,?,-25%,25µM*,-102*
COc1ccc(NC(=O)c2ccc(CN(c3cc(Cl)ccc3C)S(=O)(=O)c3ccccc3)cc2)cc1OC,5%,-3%,-18%,4.1µM*,-12%,-18
CCOC(=O)c1cnc2ccc(OC(F)(F)F)cc2c1Nc1ccccc1C(=O)O,.,.,-19%[46.1 µM],14%[46.1 µM],-21%,-6
COc1ccc(OC)c(S(=O)(=O)N2CCC(C(=O)Nc3cc(C)ccc3C)CC2)c1,-15%,1%,?,?,.,-93*
O=C(c1ccc(-c2ccccc2Cl)o1)N1CCN(S(=O)(=O)c2cccs2)CC1,14µM*,.,-3%,?,-7%,37
O=[N+]([O-])c1cccc(Cn2cnc3c(=S)nc[nH]c32)c1,12%,.,-5%[46.1 µM],-3%[46.1 µM],-9%,-14
COc1ccc(-c2cnnc(N/N=C/c3ccc(O)c(O)c3)n2)cc1,-28%,?,4.6µM*,?,-11%,31
CCC1CCCCN1CCCNC(=O)c1ccc2c(c1)N(Cc1cccc(Cl)c1)C(=O)c1ccccc1S2(=O)=O (centres undefined),.,.,?,.,-13%,-98*
Cc1ccc2nc(NC(=O)C3CCN(c4ncnc5sc(C)c(C)c45)CC3)sc2c1,9%,.,29%,8%,0%,.
COc1ccc(/C=C/C(=O)c2ccc(C)s2)cc1,.,-3%,.,.,.,.
SMILES,HCV inhibitor,FBPA Giardia inh,LASV entry inh,Marburg entry inh,FMDV inh,HCMV antiviral
CCN(CCCNS(=O)(=O)c1cc(-c2cc(C)no2)ccc1C)Cc1ccccc1,13µM*,-1%,.,.,22%,?
CCOc1cc(/C=C/c2ccc3cccc([N+](=O)[O-])c3n2)ccc1O,?,-5%,?,?,?,-99*
O=C(OCC(=O)c1ccc([N+](=O)[O-])cc1)/C(=C/c1ccc(Cl)cc1)NC(=O)c1ccccc1,9%,1%,6%,2%,0%,-65*
CCOc1ccc(NC(=O)Cn2c(=O)n(CCC(=O)NCCc3ccccc3)c(=O)c3ccccc32)cc1,.,.,1%[46.1 µM],2%[46.1 µM],7%,15
O=C(NN=Cc1c(O)ccc2ccccc12)C1CC1,?,.,?,?,13%,-26
CCOC(=O)c1sc(NC(=O)c2ccc(Br)o2)cc1C,?,-10%,?,?,66%,?
Cc1ccc2c(ccc[n+]2CC(=O)c2ccccc2)c1,10%,3%,1%,-19%,-18%,63
CCC1CCc2sc(C(=O)NCC(c3ccccc3OC)N3CCCC3)cc2C1 (centres undefined),7.1µM*,.,.,.,?,?
Cc1cccc(N2CCN(C(=O)c3ccc4c(c3)N(Cc3ccccc3F)C(=O)c3ccccc3S4=O)CC2C)c1 (centres undefined),.,.,?,13µM*,-12%,-64*
O=C(Nc1ccc(C(F)(F)F)cc1)N1CCN(c2ccnc3cc(Cl)ccc23)CC1,8.9µM*,-2%,?,?,?,-72*
O=C(c1cccs1)N1N=C(c2ccccc2)CC1c1ccccc1 (centres undefined),14µM*,1%,?,?,.,?
CC(C)(C)OC(=O)N[C@@H]1C=CC(=O)C1,.,.,.,.,.,-18
CCCN1CCC(N2CCN(c3cccc(C(F)(F)F)c3)CC2)CC1,11µM*,2%,?,?,-27%,-22
O=C(N/N=C/c1[nH]c2ccccc2c1Cl)c1cccc(Br)c1,7.1µM*,-1%,-12%[46.1 µM],?,-16%,-32
S=c1[nH]c2cnc(Cl)nc2[nH]1,17%,.,8%[46.1 µM],1%[46.1 µM],3%,-68*
O=c1c2ccccc2[nH]c(=S)n1-c1ccc(Br)cc1,-1%,4%,4%[46.1 µM],0%[46.1 µM],44%,-36
Cc1ccccc1CN1C(=O)c2ccccc2Sc2ccc(C(=O)NC3CCCC3)cc21,.,.,-23%[46.1 µM],.,-4%,-4
CC(C)NC(=O)C1CCN(c2nc3ccccc3nc2C(F)(F)F)CC1,.,.,-4%[46.1 µM],.,-21%,-12
NC(N)=N/N=C/c1ccc(Cl)c(Cl)c1,2%,0%,?,?,-23%,?
